Screening results: PubChem BioAssay, National Center for Advancing Translational Sciences (NCATS)
Shown are actives, neighbours in structure and some others; about 2.4% of the full set was active somewhere.
D2 antag – D2 dopamine receptor (human) antagonism | P14416 | HEK293 TREx D2 cells, calcium flux, dopamine EC80 | inhibition, % at 10 µM | 340,000 tested, 2% active | AID 485344; in the data active = inhibition above about 30%; inactive = below that, where a call was filed
Target sequence (P14416 whole entry, looked up): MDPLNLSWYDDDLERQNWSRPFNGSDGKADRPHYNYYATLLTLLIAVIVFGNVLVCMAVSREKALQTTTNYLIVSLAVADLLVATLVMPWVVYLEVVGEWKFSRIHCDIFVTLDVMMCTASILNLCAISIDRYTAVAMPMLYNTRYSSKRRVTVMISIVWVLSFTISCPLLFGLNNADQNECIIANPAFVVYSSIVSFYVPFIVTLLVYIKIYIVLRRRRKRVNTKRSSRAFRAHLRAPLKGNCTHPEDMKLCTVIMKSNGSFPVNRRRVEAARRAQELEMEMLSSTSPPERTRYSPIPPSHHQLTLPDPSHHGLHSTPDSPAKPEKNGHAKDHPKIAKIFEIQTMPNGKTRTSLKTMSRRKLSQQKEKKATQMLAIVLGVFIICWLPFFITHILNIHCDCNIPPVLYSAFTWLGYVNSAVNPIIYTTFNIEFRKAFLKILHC
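Dopamine at EC80 is the agonist stimulus; test compounds precede it by 180 s. Calcium flux read kinetically in a force-coupled, inducible HEK293 T-REx D2 cell line.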
D2 ag-1 – D2 dopamine receptor (human) agonism; P14416; HEK293 T-REx D2 cells, calcium flux agonist mode; activation, % at 2 µM; 340,000 tested, 0.53% active; AID 485358;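 active = activation over 3 SD above normal in the single-dose calcium agonist read, cut at about 30% in these data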
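Tetracycline-induced HEK293 T-REx cells with force-coupled D2 receptor, plated overnight at 30 C, loaded with no-wash calcium dye. After a 10 s baseline, compound was pin-added and calcium flux read kinetically for 180 s; calcium rises flagged agonists.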
D2 ag-2 – human D2 receptor agonism in beta-arrestin assay | DiscoveRx PathHunter D2 beta-arrestin, luminescence, 90 min; 100% = 57 uM dopamine signal | activation, % (concentration not given with the values) | 360,000 tested, 0.084% active; in the data active = activation above about 40%; inconclusive = between about 15% and that limit
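DiscoveRx PathHunter D2 beta-arrestin cells (2,100/well) attached overnight, then compound-stimulated 90 min at 37 C in HBSS/10 mM HEPES/0.1% Tween-20 buffer; beta-galactosidase complementation read by luminescence after 1 h at ambient temperature. Dopamine 57 uM final (EC100) as control.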
D2 PAM-1 – human D2 receptor positive allosteric modulation; P14416; DiscoveRx D2 beta-arrestin cells, luminescence, 90 min; 100% = 57 uM dopamine signal; potentiation, % (test concentration not listed); 360,000 tested, 0.23% active; AID 624464; in the data active = potentiation above about 50%; inconclusive = mostly about 30% to 49%
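PathHunter D2 cells, attached overnight at 37 deg C, received compound in DMSO plus dopamine at EC20 (50 nM final) for 90 min at 37 deg C. Beta-arrestin recruitment was read as luminescence after 1 h with detection reagent at ambient temperature.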
D2 PAM-2 – positive allosteric modulators of human D2 dopamine receptor; HEK293 T-REx D2, calcium flux, EC20 dopamine potentiation; potentiation, % at 10 µM; 340,000 tested, 0.34% active;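 active = potentiation over 3 SD above the plate norm, cut at about 30% in these data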
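Using a no-wash calcium dye in inducible, force-coupled HEK293 Trex cells expressing D2, we tracked fluorescence each second for 180 s after compound, then for 180 s after EC20 dopamine to detect augmented signalling.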
Hits are given with their value.

`CCOc1ccc(N2C(=O)/C(=C/c3cc(OC)c(OC)c(OC)c3)N(CC(=O)OC)C2=S)cc1` gave D2 antag inactive, D2 ag-1 inactive, D2 ag-2 inactive, D2 PAM-1 inactive and D2 PAM-2 46.5.
`COCC(C)NC(=O)CCS(=O)(=O)c1nc(-c2ccc(OC)cc2)cc(C(F)(F)F)n1` (centres undefined) gave D2 antag inactive, D2 ag-1 inactive, D2 ag-2 inactive, D2 PAM-1 inactive and D2 PAM-2 39.2.
CCN(CC)c1cc2c(cc1F)c(=O)c(S(=O)(=O)c1ccc(OC)cc1)cn2CC was read as D2 ag-1 inactive and D2 PAM-2 inactive.
Screening COC(=O)c1sccc1NC(=S)N1CCC(C(N)=O)CC1 returned D2 antag 36.5, D2 ag-1 inactive, D2 ag-2 inactive, D2 PAM-1 inactive and D2 PAM-2 inactive.
CCN(CC)C(=O)CN1C(=O)COc2ccc(S(=O)(=O)N3CCOCC3)cc21 was read as D2 ag-1 inactive and D2 PAM-2 inactive.
For C=CCSc1ncc(CO)n1Cc1ccccc1 the results were D2 antag 37, D2 ag-1 inactive, D2 ag-2 inactive, D2 PAM-1 inactive and D2 PAM-2 inactive.
`CC1=C(C(=O)Nc2ccc(C)cc2C)C(c2cc(Br)ccc2F)n2ncc(C(=O)Nc3ccc(C)cc3)c2N1` (centres undefined) gave D2 ag-1 inactive and D2 PAM-2 inactive.
Screening O=C(COC(=O)c1cc([N+](=O)[O-])ccc1N1CCOCC1)Nc1ccc(Cl)cc1 returned D2 antag 41.8, D2 ag-1 inactive, D2 ag-2 inactive, D2 PAM-1 inactive and D2 PAM-2 inactive.
`CCc1ccc2[nH]c(=O)c(C(c3nnnn3Cc3ccc(OC)cc3)N3CCOCC3)cc2c1` (centres undefined) gave D2 antag inactive, D2 ag-1 inactive, D2 ag-2 inactive, D2 PAM-1 inactive and D2 PAM-2 inactive.
Screening CCOC(=O)C1CCN(CCC(=O)Nc2ccc(Cl)cc2)CC1 returned D2 antag inactive, D2 ag-1 inactive, D2 ag-2 inactive, D2 PAM-1 inactive and D2 PAM-2 inactive.
Cc1ccc(S(=O)(=O)N2CCc3cc(C(=O)Nc4c(C)cccc4C(C)C)ccc32)cc1 was read as D2 PAM-2 inactive.
For CCCNC(=O)CC(NS(=O)(=O)c1ccc(OC)cc1)c1ccco1 (centres undefined) the results were D2 antag inactive, D2 ag-1 inactive, D2 ag-2 inactive, D2 PAM-1 inactive and D2 PAM-2 34.9.
`Cc1ccc(CNc2ncnc3cc(Cl)ccc23)cc1` gave D2 antag inactive, D2 ag-1 inactive, D2 ag-2 inactive, D2 PAM-1 inactive and D2 PAM-2 inactive.
`Cc1cc(NS(=O)(=O)c2c(C)[nH]c(=O)[nH]c2=O)ccc1Br` gave D2 antag 41, D2 ag-1 inactive, D2 ag-2 inactive, D2 PAM-1 inactive and D2 PAM-2 inactive.
`CCCC(=O)Nc1nc2nc(-c3ccccc3)cc(=O)n2[nH]1` gave D2 antag 32, D2 ag-1 inactive, D2 ag-2 inactive, D2 PAM-1 inactive and D2 PAM-2 inactive.
For O=C1CCCN2N=C(SCC(=O)N3N=C(c4ccc(Br)cc4)CC3c3ccc(F)cc3)SC2=N1 (centres undefined) the results were D2 antag inactive, D2 ag-1 inactive, D2 ag-2 inactive, D2 PAM-1 inactive and D2 PAM-2 inactive.
`O=C(NCc1n[nH]c(=S)n1-c1cccc(Cl)c1)c1ccc(S(=O)(=O)N2CCCCC2)cc1` gave D2 antag inactive, D2 ag-1 inactive, D2 ag-2 inactive, D2 PAM-1 inactive and D2 PAM-2 33.
Cc1ccc(CN2CCCn3nc(C(=O)NCc4ccc(N(C)C)cc4)cc3C2=O)cc1 was read as D2 ag-1 inactive and D2 PAM-2 inactive.
`CCCNC(=O)Cn1cc(S(=O)(=O)N2CCCC2)c(S(=O)(=O)N2CCCC2)c1` gave D2 antag 37.5, D2 ag-1 inactive, D2 ag-2 inactive, D2 PAM-1 inactive and D2 PAM-2 inactive.
COc1cc(/C=N/NC(=S)Nc2cccc(S(=O)(=O)N(C)C)c2)cc(OC)c1O was read as D2 antag inactive, D2 ag-1 inactive, D2 ag-2 inactive, D2 PAM-1 inactive and D2 PAM-2 40.
`O=C(CSc1nccn1Cc1ccccc1)Nc1ccc2c(c1)OCO2` gave D2 ag-1 inactive and D2 PAM-2 inactive.
`CCn1c(=O)c2cc(C(=O)NCCc3ccc(OC)c(OC)c3)sc2c2ccccc21` gave D2 ag-1 inactive and D2 PAM-2 inactive.
For N#Cc1ccccc1Cn1c(=O)n(CCCC(=O)NCc2ccc3c(c2)OCO3)c(=O)c2sccc21 the results were D2 ag-1 inactive and D2 PAM-2 inactive.
Screening COc1ccccc1OC(=O)C1CC(=O)N(c2ccc(Cl)cc2)C1 (centres undefined) returned D2 antag inactive, D2 ag-1 inactive, D2 ag-2 inactive, D2 PAM-1 inactive and D2 PAM-2 34.
Screening CC(=O)c1ccc(OCC(=O)NC(=O)NC2CCCC2)cc1 returned D2 ag-2 inactive and D2 PAM-1 inactive.
CCS(=O)(=O)c1ncc(Cl)c(C(=O)N(Cc2ccccc2)Cc2ccco2)n1 was read as D2 ag-1 inactive and D2 PAM-2 inactive.
`Cn1c(-c2ccccc2)c(C(=O)CCl)c2ccccc21` gave D2 antag inactive, D2 ag-1 inactive, D2 ag-2 inactive, D2 PAM-1 inactive and D2 PAM-2 38.8.
Cc1cccc(NC(=O)c2cnn(-c3ccccc3)c2-n2cccc2)c1C was read as D2 ag-1 inactive and D2 PAM-2 inactive.
Screening COc1ccc(C(=O)Nc2cc(C(F)(F)F)ccc2-n2cnc3ccccc32)cc1 returned D2 antag inactive, D2 ag-1 inactive, D2 ag-2 inactive, D2 PAM-1 inactive and D2 PAM-2 inactive.
Screening CCN(c1cccc(C)c1)S(=O)(=O)c1ccc(N2CCCCS2(=O)=O)cc1 returned D2 ag-1 inactive and D2 PAM-2 inactive.
Cc1ccc(-c2nc3n(n2)C(c2ccccc2Cl)C=C(c2ccc(Cl)cc2)N3)cc1 (centres undefined) was read as D2 ag-1 inactive and D2 PAM-2 inactive.
`Nc1c2c(nc3ccc(Br)cc13)N(C1CCCCC1)CC2` gave D2 antag 74.2, D2 ag-1 inactive and D2 PAM-2 inactive.
Screening CCOc1cc(C(=O)Nc2ccc(NC(=O)c3cc4ccccc4o3)c(OC)c2)cc(OCC)c1OCC returned D2 PAM-2 inactive.
`CC1CCC/C(=N/Nc2ccc([N+](=O)[O-])cc2[N+](=O)[O-])C1` (centres undefined) gave D2 antag inactive, D2 ag-1 inactive, D2 ag-2 inactive, D2 PAM-1 74.4 and D2 PAM-2 inactive.
For S=C(Nc1ccc(Cl)cc1)NC1CCN(Cc2ccccc2)CC1 the results were D2 antag 69, D2 ag-1 inactive, D2 ag-2 inactive, D2 PAM-1 inactive and D2 PAM-2 inactive.
Screening O=C(CC1C(=O)N(c2ccc(F)cc2)C(=O)N1Cc1ccc2c(c1)OCO2)Nc1ccc(Cl)cc1 (centres undefined) returned D2 ag-1 inactive and D2 PAM-2 inactive.
